Consider eight molecules from ChEMBL document CHEMBL3988442, “University of Dundee, Small-Polar-MMV Screening Library” (2021).

What all share (set-up): scale not given: direction of the effect not stated beside the values
For experiment [1], the target named is Protein translocase subunit SecA (Escherichia coli (strain K12)) (UniProt P10408). Description: Assay to Identify E. coli SecA ATPase Inhibitors. Type of experiment: functional. To be noted: 30 µM.
Experiment [2] has as its target T1, Ubiquitin-activating enzyme e1, putative (Leishmania donovani (strain BPK282A1)) (UniProt E9BSI1).
T1 sequence (whole entry): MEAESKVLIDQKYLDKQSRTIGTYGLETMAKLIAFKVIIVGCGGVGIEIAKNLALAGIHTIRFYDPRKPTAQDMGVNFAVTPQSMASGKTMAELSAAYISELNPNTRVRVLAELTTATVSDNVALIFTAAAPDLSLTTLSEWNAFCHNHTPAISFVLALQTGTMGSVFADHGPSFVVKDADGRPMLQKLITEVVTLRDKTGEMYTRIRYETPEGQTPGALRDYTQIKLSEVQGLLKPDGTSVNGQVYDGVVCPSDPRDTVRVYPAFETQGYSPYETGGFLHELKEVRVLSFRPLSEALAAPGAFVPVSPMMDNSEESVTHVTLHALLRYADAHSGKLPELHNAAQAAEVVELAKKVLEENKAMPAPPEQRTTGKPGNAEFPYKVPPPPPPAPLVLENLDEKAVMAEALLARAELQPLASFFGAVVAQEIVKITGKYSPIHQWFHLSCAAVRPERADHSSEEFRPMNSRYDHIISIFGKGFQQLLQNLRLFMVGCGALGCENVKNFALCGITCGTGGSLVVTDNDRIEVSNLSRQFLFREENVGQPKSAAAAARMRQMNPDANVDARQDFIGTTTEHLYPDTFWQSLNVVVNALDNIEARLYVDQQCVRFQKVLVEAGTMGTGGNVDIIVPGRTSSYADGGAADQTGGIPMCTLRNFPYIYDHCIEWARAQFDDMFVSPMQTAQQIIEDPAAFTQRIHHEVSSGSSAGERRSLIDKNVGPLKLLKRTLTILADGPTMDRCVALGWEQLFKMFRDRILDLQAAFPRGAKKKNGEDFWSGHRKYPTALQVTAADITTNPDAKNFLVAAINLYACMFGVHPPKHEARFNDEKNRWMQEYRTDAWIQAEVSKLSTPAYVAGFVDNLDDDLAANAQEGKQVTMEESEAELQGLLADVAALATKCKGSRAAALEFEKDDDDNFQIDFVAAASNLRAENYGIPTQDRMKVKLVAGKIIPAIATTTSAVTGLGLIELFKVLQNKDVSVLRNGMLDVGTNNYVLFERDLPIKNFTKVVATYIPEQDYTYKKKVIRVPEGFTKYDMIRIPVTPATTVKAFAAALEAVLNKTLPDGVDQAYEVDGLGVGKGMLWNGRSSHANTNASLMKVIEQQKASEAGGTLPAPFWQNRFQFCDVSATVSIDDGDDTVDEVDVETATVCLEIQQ
Description: Leishmania donovani Ubiquitin Activating Enzyme (LdE1). In kind it is functional. The conditions noted are these: 30 µM.

Experiment [3] deals with AMP-activated protein kinase, AMPK (Homo sapiens) (UniProt P54646+O43741+P54619+Q9UGJ0+Q9Y478+Q13131+Q9UGI9). The experiment in a line: AMP-dependent Kinase enzyme assay. An in vitro enzyme assay that detects ADP turnover that is directly proportional to AMPK activity. This uses naive AMPK that is activated during the assay with MK-8722. Type of experiment: functional. To be noted: 30 µM.

Experiment [4] concerns the target Sialic acid-binding Ig-like lectin 9 (Homo sapiens) (UniProt Q9Y336). Description: Hs-Siglec9 ALPHAscreen SOP 20170721. To be noted: 10 µM. A general note: Bead proximity is the source of the signal in Alpha formats.
The test system of the next experiment is Trypanosoma cruzi. The experiment in a line: Trypanosoma cruzi phosphomannomutase and mannose-1-phosphate guanylyltransferase assay. The conditions noted are these: 10 µM. In kind it is functional.
Experiment [5] addresses T2, Arginase-2, mitochondrial (Homo sapiens) (UniProt P78540).
T2 sequence (whole entry): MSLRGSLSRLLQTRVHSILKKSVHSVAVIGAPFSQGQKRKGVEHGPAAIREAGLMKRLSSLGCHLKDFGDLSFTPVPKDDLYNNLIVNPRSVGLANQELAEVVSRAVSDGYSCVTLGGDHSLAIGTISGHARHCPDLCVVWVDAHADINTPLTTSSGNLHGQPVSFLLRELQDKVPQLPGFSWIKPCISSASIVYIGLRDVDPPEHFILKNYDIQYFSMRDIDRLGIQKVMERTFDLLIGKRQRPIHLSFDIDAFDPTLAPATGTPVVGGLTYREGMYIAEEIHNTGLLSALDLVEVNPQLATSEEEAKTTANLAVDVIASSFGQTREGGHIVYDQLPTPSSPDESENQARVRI
Description: in vitro enzyme assay to detect the production of urea directly proportional to the activity of Arginase II. Note: in the data most compounds retested in dose-response had high values. In kind it is functional. The conditions noted are these: 33.3 µM.

Experiment [6] deals with T3, Proteasome subunit beta (Trypanosoma cruzi) (UniProt O96673).
T3 sequence (whole entry): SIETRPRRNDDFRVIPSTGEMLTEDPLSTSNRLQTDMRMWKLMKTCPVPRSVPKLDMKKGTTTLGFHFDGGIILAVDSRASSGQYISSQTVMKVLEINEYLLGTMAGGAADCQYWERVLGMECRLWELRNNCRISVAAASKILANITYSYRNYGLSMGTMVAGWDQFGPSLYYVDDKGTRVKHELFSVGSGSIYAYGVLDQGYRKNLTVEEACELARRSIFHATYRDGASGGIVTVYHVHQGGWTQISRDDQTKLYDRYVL
The experiment in a line: Trypanosoma cruzi proteasome chymotrypsin-like activity (TcProtChymo) assay. Note: in the data most compounds retested in dose-response had high values. The conditions noted are these: 9.37 µM. Type of experiment: functional.

For another experiment, the species on record is Homo sapiens. Description: To identify inhibition of the IFN signalling (Jak-Stat) pathway via expression of an eGFP reporter gene under the control of an IFN-stimulated response element (ISRE) containing MxA promoter. In kind it is functional. The conditions noted are these: 30 µM. (In a reporter assay the amount or activity of a reporter protein is the signal.)

For experiment [7], the target named is T4, Tyrosyl-tRNA synthetase, putative (Trypanosoma cruzi (strain CL Brener)) (UniProt Q4DSP6).
T4 sequence (whole entry): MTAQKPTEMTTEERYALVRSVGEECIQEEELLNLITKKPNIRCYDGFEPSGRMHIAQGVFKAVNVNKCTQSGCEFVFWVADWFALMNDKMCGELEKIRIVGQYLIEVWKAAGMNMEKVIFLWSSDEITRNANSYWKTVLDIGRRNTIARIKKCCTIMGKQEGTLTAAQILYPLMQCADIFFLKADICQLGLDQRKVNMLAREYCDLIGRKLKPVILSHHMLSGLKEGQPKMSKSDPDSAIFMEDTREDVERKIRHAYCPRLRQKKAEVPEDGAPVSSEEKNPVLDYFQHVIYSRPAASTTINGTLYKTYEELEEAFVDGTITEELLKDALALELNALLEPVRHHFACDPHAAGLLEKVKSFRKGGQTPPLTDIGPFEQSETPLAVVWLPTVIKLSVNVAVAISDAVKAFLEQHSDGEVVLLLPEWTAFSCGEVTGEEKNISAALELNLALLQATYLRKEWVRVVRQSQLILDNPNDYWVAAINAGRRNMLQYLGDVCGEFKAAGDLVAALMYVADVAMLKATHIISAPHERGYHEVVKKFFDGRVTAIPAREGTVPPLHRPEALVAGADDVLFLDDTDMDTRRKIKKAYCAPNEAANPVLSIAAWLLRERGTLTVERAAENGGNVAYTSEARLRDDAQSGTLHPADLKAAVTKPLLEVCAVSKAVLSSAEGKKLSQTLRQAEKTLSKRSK
Description: Trypanosoma cruzi tyrosyl tRNA synthetase (TcYRS) _High Tyrosine SOP. Note: in the data most compounds retested in dose-response had high values. In kind it is functional. To be noted: 30 µM.

Experiment [8] addresses T4, Tyrosyl-tRNA synthetase, putative (Trypanosoma cruzi (strain CL Brener)). Description: Trypanosoma cruzi tyrosyl tRNA synthetase (TcYRS) SOP. The conditions noted are these: 30 µM. Type of experiment: functional.
For experiment [9], the target named is Chromo domain-containing protein 1 (Saccharomyces cerevisiae (strain ATCC 204508 / S288c) (Baker's yeast)) (UniProt P32657). Description: ScCHD-1 Enzyme Inhibition Assay. Note: in the data most compounds retested in dose-response had high values. The conditions noted are these: 30 µM. Type of experiment: functional.

For some of these results: Potency and affinity values are given separately.

Sialic acid-binding Ig-like lectin 9 (Homo sapiens), sequence (Q9Y336 whole entry): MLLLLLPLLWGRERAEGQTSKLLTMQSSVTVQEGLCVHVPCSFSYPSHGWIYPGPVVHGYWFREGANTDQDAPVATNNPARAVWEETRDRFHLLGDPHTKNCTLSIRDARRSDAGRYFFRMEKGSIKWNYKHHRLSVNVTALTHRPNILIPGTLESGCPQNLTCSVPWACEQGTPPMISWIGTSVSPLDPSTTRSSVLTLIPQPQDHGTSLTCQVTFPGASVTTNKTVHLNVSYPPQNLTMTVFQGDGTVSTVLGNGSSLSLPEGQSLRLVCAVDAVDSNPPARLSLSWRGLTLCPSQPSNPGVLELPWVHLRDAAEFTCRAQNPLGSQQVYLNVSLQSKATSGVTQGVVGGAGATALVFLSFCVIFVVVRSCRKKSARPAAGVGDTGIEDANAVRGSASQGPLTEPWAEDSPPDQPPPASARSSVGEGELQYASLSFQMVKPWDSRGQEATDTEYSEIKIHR
Chromo domain-containing protein 1 (Saccharomyces cerevisiae (strain ATCC 204508 / S288c) (Baker's yeast)), sequence (P32657 whole entry, the tested form may be a part): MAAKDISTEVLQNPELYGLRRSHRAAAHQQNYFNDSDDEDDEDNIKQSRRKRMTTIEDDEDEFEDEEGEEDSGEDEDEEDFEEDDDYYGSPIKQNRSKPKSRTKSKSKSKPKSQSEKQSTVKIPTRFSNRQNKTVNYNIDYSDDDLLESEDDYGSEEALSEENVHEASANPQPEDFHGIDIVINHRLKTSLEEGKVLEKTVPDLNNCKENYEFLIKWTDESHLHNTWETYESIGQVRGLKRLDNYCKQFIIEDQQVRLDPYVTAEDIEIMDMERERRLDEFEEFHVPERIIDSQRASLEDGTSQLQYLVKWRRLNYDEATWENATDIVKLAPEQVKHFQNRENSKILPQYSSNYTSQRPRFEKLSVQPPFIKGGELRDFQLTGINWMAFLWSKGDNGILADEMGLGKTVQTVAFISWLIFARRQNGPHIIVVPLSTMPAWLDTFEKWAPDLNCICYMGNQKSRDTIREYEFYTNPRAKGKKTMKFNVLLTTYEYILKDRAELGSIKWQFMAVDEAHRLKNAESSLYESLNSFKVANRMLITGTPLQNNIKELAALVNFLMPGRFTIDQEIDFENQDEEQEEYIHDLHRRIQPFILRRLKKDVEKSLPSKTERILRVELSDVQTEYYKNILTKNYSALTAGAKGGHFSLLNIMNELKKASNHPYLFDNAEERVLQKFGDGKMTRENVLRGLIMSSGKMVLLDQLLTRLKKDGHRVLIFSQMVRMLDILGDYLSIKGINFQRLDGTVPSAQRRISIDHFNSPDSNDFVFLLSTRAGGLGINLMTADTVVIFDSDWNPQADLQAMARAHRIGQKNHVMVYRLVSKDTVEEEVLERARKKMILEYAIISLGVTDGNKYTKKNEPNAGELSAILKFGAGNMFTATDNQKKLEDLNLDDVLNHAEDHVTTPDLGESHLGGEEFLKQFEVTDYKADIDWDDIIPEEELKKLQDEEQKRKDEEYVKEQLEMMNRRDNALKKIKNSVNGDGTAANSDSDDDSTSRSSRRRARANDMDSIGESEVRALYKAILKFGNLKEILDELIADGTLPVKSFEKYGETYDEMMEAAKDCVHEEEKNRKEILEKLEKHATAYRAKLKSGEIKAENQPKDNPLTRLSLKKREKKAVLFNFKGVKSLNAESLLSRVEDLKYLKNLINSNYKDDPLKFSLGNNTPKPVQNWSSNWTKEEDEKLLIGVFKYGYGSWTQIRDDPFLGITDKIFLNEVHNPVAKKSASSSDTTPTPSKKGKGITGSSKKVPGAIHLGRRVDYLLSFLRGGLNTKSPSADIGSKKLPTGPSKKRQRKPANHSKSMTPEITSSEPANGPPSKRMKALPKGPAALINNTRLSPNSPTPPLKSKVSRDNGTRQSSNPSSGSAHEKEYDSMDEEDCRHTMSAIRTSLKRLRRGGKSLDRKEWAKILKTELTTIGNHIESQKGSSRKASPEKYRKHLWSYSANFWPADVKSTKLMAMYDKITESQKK
Protein translocase subunit SecA (Escherichia coli (strain K12)), sequence (P10408 whole entry): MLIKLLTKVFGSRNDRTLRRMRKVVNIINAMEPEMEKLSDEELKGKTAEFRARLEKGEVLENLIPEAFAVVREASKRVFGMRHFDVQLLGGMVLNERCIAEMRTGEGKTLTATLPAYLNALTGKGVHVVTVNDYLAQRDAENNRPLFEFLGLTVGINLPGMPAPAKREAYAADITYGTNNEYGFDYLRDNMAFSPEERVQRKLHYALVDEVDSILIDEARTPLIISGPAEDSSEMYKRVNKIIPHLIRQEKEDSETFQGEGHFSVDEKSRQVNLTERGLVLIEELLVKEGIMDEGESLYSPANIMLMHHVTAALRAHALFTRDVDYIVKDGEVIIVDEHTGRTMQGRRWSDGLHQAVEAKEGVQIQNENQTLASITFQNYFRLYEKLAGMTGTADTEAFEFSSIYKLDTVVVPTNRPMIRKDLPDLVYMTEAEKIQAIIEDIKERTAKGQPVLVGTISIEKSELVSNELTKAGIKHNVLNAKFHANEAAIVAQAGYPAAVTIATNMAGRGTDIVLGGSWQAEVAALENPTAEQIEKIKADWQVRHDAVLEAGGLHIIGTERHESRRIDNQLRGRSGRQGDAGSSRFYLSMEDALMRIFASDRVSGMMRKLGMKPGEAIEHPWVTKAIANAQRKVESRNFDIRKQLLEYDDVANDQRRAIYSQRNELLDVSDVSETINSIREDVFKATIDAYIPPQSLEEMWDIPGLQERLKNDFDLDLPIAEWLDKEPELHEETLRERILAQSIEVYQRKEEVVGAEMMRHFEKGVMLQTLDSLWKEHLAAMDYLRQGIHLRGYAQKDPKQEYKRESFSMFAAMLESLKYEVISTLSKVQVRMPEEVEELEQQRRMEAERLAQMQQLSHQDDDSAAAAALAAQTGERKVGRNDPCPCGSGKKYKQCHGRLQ

Take `CC1c2ncc(CN3CCN(C)CC3)n2CCN1Cc1cccnc1` (stereo not drawn): the Percent Effect in [1] was -2.48%; in experiment [2] it was 8%; in experiment [3], -3.01%; in experiment [4] it was 1.22%; in the experiment with Trypanosoma cruzi, 5.41%; in [5] it was -51.8%. Moreover, the Percent Effect in experiment [6] was 7.35%; in the experiment listed under Homo sapiens, -9.88%; in experiment [7] it was 5.21%; in [8], 5%; in [9] it was -7.93%.
Consider `COc1cc(C2CC(=O)Oc3cc(C)[nH]c(=O)c32)ccc1OC(F)F` (stereo not drawn), for which the Percent Effect in experiment [1] was -2.55%; in experiment [2], 17.3%; in experiment [3], -1.47%; in experiment [4], -4.76%; in the experiment with Trypanosoma cruzi, -5.3%; in experiment [5], -6.16%. Moreover, the Percent Effect was 19% in experiment [6]; 7.6% in the experiment filed under Homo sapiens; 3.17% in experiment [7]; 12.8% in experiment [8]; -13% in experiment [9].
Turning to `COc1ccc(CN2CCCC(Nc3cccc(F)c3)C2)cc1O` (stereo not drawn), the Percent Effect is -3.14% in experiment [1]; 0% in experiment [2]; -3.77% in experiment [3]; -2% in [4]; -0.293% in the experiment with Trypanosoma cruzi; -0.744% in experiment [5]. Further, the Percent Effect in [6] is -5.06%; in the experiment listed under Homo sapiens it was 53.9%; in experiment [7], 2.15%; in experiment [8], 6.17%; in experiment [9], 1.38%.
`Cc1cccc(C2(CNC(=O)CCNS(C)(=O)=O)CCCC2)c1`: the Percent Effect is -6.74% in experiment [1]; 15.2% in experiment [2]; -3.25% in experiment [3]; 11.3% in experiment [4]; 4.44% in the experiment on Trypanosoma cruzi; -11% in [5]. The Percent Effect in experiment [6] was 6.31%; in the experiment listed under Homo sapiens, -4.41%; in experiment [7], 5.42%; in experiment [8] it was 8.86%; in [9], -5.61%.
Consider `Cc1cccc(-n2cc(C(=O)N3CCn4c(C)nnc4C3)nn2)c1`, for which the Percent Effect in experiment [1] is -9.19%; in experiment [2] it was -2.74%; in experiment [3] it was 2.62%; in [4], 0.154%; in the experiment with Trypanosoma cruzi, -4.17%; in experiment [5], -8.38%. Besides, the Percent Effect was found to be 3% in experiment [6]; 21.1% in the experiment listed under Homo sapiens; 3.12% in experiment [7]; 1.24% in experiment [8]; 0.00385% in experiment [9].
Turning to `CC(C)Nc1nc2c(cc1C(=O)NCC1CC1)CCNCC2`, the Percent Effect in [1] was -1.6%; in experiment [2], 10.7%; in experiment [3], 6.52%; in experiment [4], 7.51%; with Trypanosoma cruzi, -2.9%; in [5], -29.2%. Also, the Percent Effect in experiment [6] is 8.55%; in the experiment listed under Homo sapiens, -6.96%; in [7], 7.29%; in experiment [8], 5%; in experiment [9], -10.3%.
As to `Oc1cc(CCC2CCCCN2)cc(-c2ccncc2)c1` (stereo not drawn), the Percent Effect in experiment [1] was -5.49%; in experiment [2] it was 0%; in [3], -8.16%; in experiment [4] it was 0.305%; with Trypanosoma cruzi, -3.92%; in experiment [5], 0.909%. In addition, the Percent Effect in experiment [6] is 20.1%; in the experiment filed under Homo sapiens, 1.09%; in experiment [7] it was 2.15%; in [8] it was 7.5%; in experiment [9], -3.03%.
`Cc1ccc(CCNC(=O)N2CCCC(Cc3nccn3C)C2)cn1` (stereo not drawn): the Percent Effect in experiment [1] is -5.16%; in [2], 0%; in [3], -1.4%; in experiment [4], 2.27%; with Trypanosoma cruzi it was 4.49%; in experiment [5], -2.5%. The Percent Effect in experiment [6] was 9.89%; in the experiment filed under Homo sapiens, 16.9%; in experiment [7], 7.92%; in experiment [8], 13.4%; in experiment [9], -0.907%.
